Drawing on PubChem BioAssay (NCI), this text covers growth inhibition for 10 compounds.

Structures are written as SMILES. The panel holds about 79,000 compounds, 15% with a hit somewhere; the sample as a whole holds those more often. A number with no mark means an inactive call. Activity calls are given as the source filed them. Cut-off read from the data, not from the text of the source: active = growth inhibition above about 70%; inactive = the rest.

Assay [1] can be described thus: NCI Yeast Anticancer Drug Screen. Data for the rad50 strain (AID 155).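 Note: 0% = growth of vehicle-only cultures of the same strain.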 The settings on record: S. cerevisiae rad50 strain growth inhibition, active compounds read high. A digest of the protocol: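 Inhibition values express reduced yeast growth in compound-treated cultures relative to vehicle-treated controls.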
Assay [2] in a line: NCI Yeast Anticancer Drug Screen. Data for the mec2-1 strain (AID 157). The conditions noted are these: S. cerevisiae mec2-1 strain, active compounds read high. A digest of the protocol:
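Vehicle-treated cultures served as reference for growth inhibition of compound-exposed mec2-1 yeast.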

A short description of assay [3]: NCI Yeast Anticancer Drug Screen. Data for the sgs1 mgt1 strain (AID 161).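 Note: 0% = growth of cultures given vehicle only.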 The settings on record: S. cerevisiae sgs1 mgt1 strain, active compounds read high. A digest of the protocol: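 Inhibition of yeast growth, normalised to vehicle-treated controls, is reported for a strain bearing genetic alterations in DNA damage repair.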
Assay [4] can be described thus: NCI Yeast Anticancer Drug Screen. Data for the cln2 rad14 strain (AID 165).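 Note: 0% = growth equal to vehicle treated cultures.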 The conditions noted are these: S. cerevisiae cln2 rad14 strain, active compounds read high. A digest of the protocol:
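Each compound was tested on cln2 rad14 yeast. Inhibition of growth was calculated against vehicle-exposed controls.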

Assay [5] can be described thus: NCI Yeast Anticancer Drug Screen. Data for the bub3 strain (AID 167). The settings on record: S. cerevisiae bub3 mutant strain, active compounds read high. A digest of the protocol: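 Steps: expose the mutant yeast strain to compound; grow alongside vehicle-treated cultures; measure growth; express inhibition against the vehicle cultures.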
The nature of assay [6]: NCI Yeast Anticancer Drug Screen. Data for the mlh1 rad18 strain (AID 175). The settings on record: S. cerevisiae mlh1 rad18 strain growth inhibition, active compounds read high. A digest of the protocol: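 Vehicle-treated cultures served as the reference for growth inhibition in a yeast strain carrying DNA damage repair alterations exposed to each compound.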
Where [7] appears, read: at 5.0 µM (retest, dose inferred, filed as 0.5).
[8] abbreviates: at 50.0 µM (retest, dose inferred, filed as 5.0).

As for `Nc1n[nH]c(=O)c2cccnc12`, the growth inhibition in assay [1] (setting [7]) is -1%; in assay [1] (setting [8]), -13%; in assay [1] (at 50.0 µM) it was 0.7%; in assay [2] (setting [7]) it was 2%; in assay [2] (setting [8]), -12%; in assay [2] (at 50.0 µM) it was -7.95%. The growth inhibition was -1% in assay [3] (setting [7]); -13% in assay [3] (setting [8]); -10.2% in assay [3] (at 50.0 µM); 5% in assay [4] (setting [7]); -13% in assay [4] (setting [8]); 17% in assay [4] (at 50.0 µM). In addition, the growth inhibition in assay [5] (setting [7]) is 1%; in assay [5] (setting [8]), -4%; in assay [5] (at 50.0 µM) it was 12.9%; in assay [6] (setting [7]) it was 2%; in assay [6] (setting [8]), -14%; in assay [6] (at 50.0 µM), 3.25%.

Turning to `O=C(/C=C/c1ccccc1)c1cc2c(cc1O)OCO2`, the growth inhibition in assay [1] (setting [7]) was -6%; in assay [1] (setting [8]), 17%; in assay [1] (at 50.0 µM), 29.6%; in assay [2] (setting [7]), -5%; in assay [2] (setting [8]), 3%; in assay [2] (at 50.0 µM), -3.2%. Further, the growth inhibition in assay [3] (setting [7]) is -16%; in assay [3] (setting [8]) it was 9%; in assay [3] (at 50.0 µM), 22.9%; in assay [4] (setting [7]), 2%; in assay [4] (setting [8]), 31%; in assay [4] (at 50.0 µM) it was 13.8%. The growth inhibition in assay [5] (setting [7]) was 3%; in assay [5] (setting [8]), 37%; in assay [5] (at 50.0 µM), 18.8%; in assay [6] (setting [7]) it was -16%; in assay [6] (setting [8]), -1%; in assay [6] (at 50.0 µM), 31.5%.

Turning to `COC(=O)c1nc(=S)[nH]c(C(=O)OC)c1C(=O)C(C)(C)C`, the growth inhibition was 6% in assay [1] (setting [7]); 24% in assay [1] (setting [8]); -6.8% in assay [1] (at 50.0 µM); 4% in assay [2] (setting [7]); 18% in assay [2] (setting [8]); -10.4% in assay [2] (at 50.0 µM). In addition, the growth inhibition in assay [3] (setting [7]) is 11%; in assay [3] (setting [8]), 22%; in assay [3] (at 50.0 µM), -21.9%; in assay [4] (setting [7]) it was 5%; in assay [4] (setting [8]), 22%; in assay [4] (at 50.0 µM), 45.6%. Further, the growth inhibition is 5% in assay [5] (setting [7]); 26% in assay [5] (setting [8]); -25.2% in assay [5] (at 50.0 µM); 9% in assay [6] (setting [7]); 20% in assay [6] (setting [8]); 4.75% in assay [6] (at 50.0 µM).

As for `c1cc(CCSSCCc2ccncc2)ccn1`, the growth inhibition is 7% in assay [1] (setting [7]); 89% (active) in assay [1] (setting [8]); 27.5% in assay [1] (at 50.0 µM); 1% in assay [2] (setting [7]); 87% (active) in assay [2] (setting [8]); 50.9% in assay [2] (at 50.0 µM). Moreover, the growth inhibition in assay [3] (setting [7]) was -1%; in assay [3] (setting [8]) it was 79% (active); in assay [3] (at 50.0 µM), 33.5%; in assay [4] (setting [7]), 4%; in assay [4] (setting [8]) it was 42%; in assay [4] (at 50.0 µM), 72.8% (active). Also, the growth inhibition in assay [5] (setting [7]) was 1%; in assay [5] (setting [8]) it was 98% (active); in assay [5] (at 50.0 µM), 38.4%; in assay [6] (setting [7]), 2%; in assay [6] (setting [8]), 92% (active); in assay [6] (at 50.0 µM) it was 30.3%.

`NC(=S)N/N=C\C12CC3CC(CC(C3)C1)C2`: the growth inhibition in assay [1] (setting [7]) is 57%; in assay [1] (setting [8]), 98% (active); in assay [1] (at 50.0 µM), 97.4% (active); in assay [2] (setting [7]), 73% (active); in assay [2] (setting [8]) it was 97% (active); in assay [2] (at 50.0 µM) it was 93.7% (active). Further, the growth inhibition in assay [3] (setting [7]) is 70% (active); in assay [3] (setting [8]), 98% (active); in assay [3] (at 50.0 µM), 92.8% (active); in assay [4] (setting [7]), 25%; in assay [4] (setting [8]), 97% (active); in assay [4] (at 50.0 µM), 71.5% (active). The growth inhibition in assay [5] (setting [7]) was 62%; in assay [5] (setting [8]), 98% (active); in assay [5] (at 50.0 µM), 95.6% (active); in assay [6] (setting [7]) it was 77% (active); in assay [6] (setting [8]) it was 99% (active); in assay [6] (at 50.0 µM), 96.5% (active).

For the compound `O/N=C(/Cc1ccccc1)c1ccc2c(c1)OCO2`, the growth inhibition is -4% in assay [1] (setting [7]); 6% in assay [1] (setting [8]); -9.8% in assay [1] (at 50.0 µM); -14% in assay [2] (setting [7]); -11% in assay [2] (setting [8]); 4.9% in assay [2] (at 50.0 µM). The growth inhibition in assay [3] (setting [7]) is -18%; in assay [3] (setting [8]), 3%; in assay [3] (at 50.0 µM), -2.4%; in assay [4] (setting [7]), -6%; in assay [4] (setting [8]) it was 17%; in assay [4] (at 50.0 µM) it was 8.6%. For the same compound, the growth inhibition in assay [5] (setting [7]) is 6%; in assay [5] (setting [8]) it was 29%; in assay [5] (at 50.0 µM) it was 15.1%; in assay [6] (setting [7]) it was -19%; in assay [6] (setting [8]), 10%; in assay [6] (at 50.0 µM), 2.95%.

`COc1ccc(/C=C(/NC(=O)c2ccccc2)C(=O)Nc2ccccc2)cc1OC`: the growth inhibition in assay [1] (setting [7]) is -13%; in assay [1] (setting [8]), -6%; in assay [1] (at 50.0 µM) it was 3.3%; in assay [2] (setting [7]), -7%; in assay [2] (setting [8]) it was -12%; in assay [2] (at 50.0 µM) it was 16.1%. Further, the growth inhibition in assay [3] (setting [7]) is -6%; in assay [3] (setting [8]), -5%; in assay [3] (at 50.0 µM), -18.4%; in assay [4] (setting [7]), -23%; in assay [4] (setting [8]) it was -24%; in assay [4] (at 50.0 µM), 50.5%. In addition, the growth inhibition in assay [5] (setting [7]) was -6%; in assay [5] (setting [8]), 9%; in assay [5] (at 50.0 µM), -8.25%; in assay [6] (setting [7]) it was -4%; in assay [6] (setting [8]) it was -11%; in assay [6] (at 50.0 µM), 29.3%.

`O=C1Nc2ccccc2SC1c1ccccc1` (stereo not given): the growth inhibition in assay [1] (setting [7]) was 3%; in assay [1] (setting [8]) it was 97% (active); in assay [1] (at 50.0 µM), 98.2% (active); in assay [2] (setting [7]), 15%; in assay [2] (setting [8]), 99% (active); in assay [2] (at 50.0 µM) it was 99.6% (active). For the same compound, the growth inhibition in assay [3] (setting [7]) is -2%; in assay [3] (setting [8]) it was 99% (active); in assay [3] (at 50.0 µM) it was 99.5% (active); in assay [4] (setting [7]), 10%; in assay [4] (setting [8]), 99% (active); in assay [4] (at 50.0 µM), 98.8% (active). Moreover, the growth inhibition is 19% in assay [5] (setting [7]); 98% (active) in assay [5] (setting [8]); 99.3% (active) in assay [5] (at 50.0 µM); 10% in assay [6] (setting [7]); 99% (active) in assay [6] (setting [8]); 98.8% (active) in assay [6] (at 50.0 µM).

Regarding `Cc1ccc(N=Nc2ccc(N)c3ccccc23)c(S(N)(=O)=O)c1`, the growth inhibition in assay [1] (setting [7]) is -4%; in assay [1] (setting [8]), 38%; in assay [1] (at 50.0 µM), 27.1%; in assay [2] (setting [7]), 0%; in assay [2] (setting [8]), 24%; in assay [2] (at 50.0 µM), 1.95%. Moreover, the growth inhibition in assay [3] (setting [7]) was -1%; in assay [3] (setting [8]) it was 51%; in assay [3] (at 50.0 µM), 44.9%; in assay [4] (setting [7]) it was -2%; in assay [4] (setting [8]), 29%; in assay [4] (at 50.0 µM), 70.8% (active). Besides, the growth inhibition in assay [5] (setting [7]) is -6%; in assay [5] (setting [8]), 61%; in assay [5] (at 50.0 µM) it was 22.2%; in assay [6] (setting [7]), 0%; in assay [6] (setting [8]), 61%; in assay [6] (at 50.0 µM) it was 13.1%.

Regarding `CC/C=C(\C)CC(C)O` (stereo not given), the growth inhibition was -3% in assay [1] (setting [7]); 16% in assay [1] (setting [8]); 64.9% in assay [1] (at 50.0 µM); -4% in assay [2] (setting [7]); 3% in assay [2] (setting [8]); 43.8% in assay [2] (at 50.0 µM). The growth inhibition is -3% in assay [3] (setting [7]); 18% in assay [3] (setting [8]); 77.6% (active) in assay [3] (at 50.0 µM); 1% in assay [4] (setting [7]); 9% in assay [4] (setting [8]); 59.7% in assay [4] (at 50.0 µM). Further, the growth inhibition in assay [5] (setting [7]) is 1%; in assay [5] (setting [8]) it was -5%; in assay [5] (at 50.0 µM), 57%; in assay [6] (setting [7]) it was -3%; in assay [6] (setting [8]), 8%; in assay [6] (at 50.0 µM), 54.9%.
